# From PubChem BioAssay AID1845 (The Scripps Research Institute Molecular Screening Center, 2009)
# Screen size: about 290,000 compounds; about 490 (0.17%) were called active. This is one part of a sample in which actives are shown more often than they occur. Unmarked numbers belong to inactive results. Rule as the data show it: active = inhibition above about 37%; inactive = the rest.
# Experiment: compounds displacing fluorescent DNA intercalator, primary screen, artefact control for HCV NS3 helicase inhibitor project, biochemical, FID fluorescence (AID 1845);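 also: 0% = vehicle and 100% = reference compound; higher means more ethidium bromide displaced from hairpin DNA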
# Details: DNA fluorescent intercalator displacement, at 7.9 µM, hits give high values
row,Compound,inhibition
1,C#CCOCCOCCOCCNc1nc(N2CCN(C(=O)[C@H](C(C)C)n3cc(CCO)nn3)CC2)nc(N2CCN(C(=O)[C@H]([C@@H](C)CC)n3cc(CCCN=C(N)N)nn3)CC2)n1,21.4%
2,O=C(Nc1ccc(C(=O)N2CCCCC2)cc1)c1cccc([N+](=O)[O-])c1,-20.2%
3,O=C(c1ccc(Cn2cc([N+](=O)[O-])cn2)o1)N1CCCC1,-4.09%
4,CCc1ccc(C(CNc2nc(C(F)(F)F)nc3ccccc23)N(C)C)cc1 (centres undefined),39.5% (active)
5,CCc1ccc(-c2cc(C(=O)NN3CCN(C)CC3)c3ccccc3n2)cc1,16.5%
6,CCOc1ccc(NC(=O)C(C)N2C(=O)c3ccccc3C2=O)cc1 (centres undefined),-4.96%
7,Cc1cc(OCC(=O)N2CCN(c3ncccn3)CC2)ccc1Cl,-46.1%
8,Cc1ccc(C(C)C)c(OCCSc2nc3ccccc3n2CC(=O)O)c1,-11.6%
9,Cc1ccc(C2CC(c3cccc(NS(C)(=O)=O)c3)=NN2S(C)(=O)=O)cc1 (centres undefined),-20.2%
10,CCCCNC(=O)C1(O)c2ccccc2NC(=O)N1c1ccc(Cl)cc1 (centres undefined),-11.7%
11,CC(C)C[C@@H](COc1ccccc1)N1CCN(CC(C)C)CCC1=O,-13.2%
12,COc1ccc(-c2noc(C(C)NS(=O)(=O)c3ccc(NC(C)=O)cc3)n2)cc1 (centres undefined),-8%
13,Cc1cc(C)c2c(Cn3ccnc3)cc(=O)oc2c1,-1.43%
14,CC1CC(C)CN(CCCNC(=O)Cn2ncc3c([nH]c4ccccc43)c2=O)C1 (centres undefined),5.73%
15,CN(C)CCNC(=O)/C(=C/c1cccc([N+](=O)[O-])c1)NC(=O)c1ccccc1,14.4%
16,COc1ccc(CCNC(=O)C(=O)NCC2OCCN2S(=O)(=O)c2ccc(F)cc2)cc1OC (centres undefined),-32.4%
17,COc1ccccc1NC(=O)CCC(=O)OC(C)C(=O)c1ccccc1 (centres undefined),-17.2%
18,O=C(Cn1c(NCCO)nc2ccccc21)c1ccc(Cl)cc1Cl,8.95%
19,CCCCCCc1cc2cc(-c3nnc(-c4cccc(OC)c4)o3)c(=O)oc2cc1O,0.28%
20,Cc1ccc(S(=O)(=O)NC2CCCCCC2)cc1C(N)=O,-7.28%

row,Compound,inhibition
1,O=C(N/N=C/c1cccc(Br)c1)c1ccc(N2CCCC2=O)cc1,-27.4%
2,COC(=O)C1(C)NC(c2ccc(F)cc2)C2C(=O)N(c3ccccc3)C(=O)C21 (centres undefined),0.11%
3,COC(=O)c1ccc(/C=N/NC(=O)C(=O)N2CCCCCC2)cc1,-24.6%
4,CCc1c(C)c2ccc(OC3CCCCC3=O)cc2oc1=O (centres undefined),-19.1%
5,COc1ccc(CC(=O)Nc2cc(S(=O)(=O)N3CCCCC3)ccc2N2CCN(C)CC2)cc1,39.2% (active)
6,CC(C)C[C@H](NC(=O)C1CCC(CNC(=O)[C@@H]2CCCN2C(=O)OC(C)(C)C)CC1)C(=O)O (some centres undefined),-30.2%
7,CCC1CCCCN1CCCNC(=O)c1cc2c(Cl)nc3ccccc3c2s1 (centres undefined),43.6% (active)
8,Cc1ccc(-n2c(SCC(=O)NCCC3=CCCCC3)nc3n[nH]c(C)c3c2=N)cc1Cl,-27.4%
9,CCN(CC(=O)NCc1cccs1)C(=O)c1cccc(S(=O)(=O)Nc2ccccc2OC)c1,-11.7%
10,COc1ccccc1N(CC(=O)Nc1ccccc1C(=O)N1CCCC1)S(C)(=O)=O,-10.3%
11,Cc1cc(=O)oc2c3c(cc(OCC(=O)NCCC(=O)N[C@@H](C)C(=O)O)c12)OC(C)(C)CC3,-35.5%
12,Cc1cc(=O)[nH]c(Nc2cccc(Br)c2)n1,-6.32%
13,O=C(O)CC(c1ccccc1F)N1Cc2ccccc2C1=O (centres undefined),-5.32%
14,C#CCOCCOCCOCCNc1nc(N2CCN(C(=O)[C@H](C(C)C)n3cc(CCO)nn3)CC2)nc(N2CCN(C(=O)[C@H](C(C)C)n3cc(CCO)nn3)CC2)n1,-49.9%
15,O=C(NCCN1CCOCC1)c1ccc(/C=C2\Sc3ccccc3N(Cc3ccc(F)cc3)C2=O)cc1,0.94%
16,CN(CC(=O)Nc1c(Cl)cccc1Cl)C(=O)CNC(=O)C1CCCCC1,-9.61%
17,COc1ccccc1/C=N/Nc1nc(C)c(C(C)=O)s1,-19.2%
18,COc1ccc(NC(=O)NNC(=O)COc2cc(C)c(Cl)c(C)c2)c(OC)c1,-28%
19,Cc1ccoc1C(=O)Nc1cccc(Oc2ccccc2)c1,-5.38%
20,CCCCc1nc(SCC(=O)Nc2nnc(C(C)C)s2)n[nH]1,-16.5%

row,Compound,inhibition
1,Cc1cccc(-c2nc(CS(=O)CC(=O)NC(C)CCc3ccccc3)c(C)o2)c1 (centres undefined),-57.2%
2,O=C1C(=O)N(CCN2CCOCC2)C(c2cccc(Cl)c2)/C1=C(/O)c1ccc2c(c1)OCO2 (centres undefined),-31.7%
3,CCC1CCCCN1CCCNC(=O)Cn1nc(-c2ccccc2)ccc1=O (centres undefined),0.11%
4,COc1ccc2cc(C(=O)C3CCCN(C(=O)c4sc(C)nc4C)C3)ccc2c1 (centres undefined),-47.1%
5,COc1ccc(NC(=O)CN2C(=O)COc3ccc(S(=O)(=O)N4CCOCC4)cc32)c(OC)c1,-13.3%
6,CCCNC(=O)N1CCC(c2ccc3c(c2)OCO3)CC1,-7.97%
7,CCN(C(=O)CN1C(=O)/C(=C/c2ccc(F)cc2)SC1=S)C1CCS(=O)(=O)C1 (centres undefined),-43.9%
8,C#CCOCCOCCOCCNc1nc(N2CCN(C(=O)[C@H](Cc3ccc(O)cc3)n3cc(C(N)CC(C)C)nn3)CC2)nc(N2CCN(C(=O)[C@H](CCC(=O)O)n3cc(C(N)[C@H](C)CC)nn3)CC2)n1 (some centres undefined),17.7%
9,NC(=O)C1CCN(Cc2nc3c(Br)cc(Br)cc3c(=O)[nH]2)CC1,-3.04%
10,CCc1ccc(NC(=O)COC(=O)c2cccs2)cc1,-15%
11,C#CCOCCOCCOCCNc1nc(N2CCN(C(=O)[C@H](CCCCN)n3cc([C@@H](N)C(C)CC)nn3)CC2)nc(N2CCN(C(=O)[C@H](Cc3ccc(O)cc3)n3cc([C@@H](N)C(C)CC)nn3)CC2)n1 (some centres undefined),55.6% (active)
12,O=C(N/N=C/c1ccc(OCC2COCCO2)cc1)c1ccc(Br)cc1 (centres undefined),-19.9%
13,CCC1OC(c2ccc([N+](=O)[O-])cc2)=Nc2ccccc21 (centres undefined),0.06%
14,COc1cccc(N(CC(=O)NC2CCCC2)C(=O)CCCC(=O)Nc2ccccn2)c1,-30.3%
15,Cc1cc(C)c2nc3nc(C)cc(C)c3c(N)c2c1,62.7% (active)
16,COc1ccc(CNC(=O)C(c2ccc(O)cc2)N(Cc2ccco2)C(=O)c2snc(C(N)=O)c2N)cc1 (centres undefined),-26.1%
17,O=C(NCCN1CCOCC1)c1cc(-c2cccs2)nc2ccccc12,3.9%
18,CCC1CCCCN1CCCNC(=O)C1CCC(Cn2c(=O)[nH]c3ccccc3c2=O)CC1 (centres undefined),2.92%
19,COc1ccc(N2CCN(S(=O)(=O)c3cc(Br)cnc3N)CC2)cc1,-2.88%
